Test results published in PubChem BioAssay (NCI).
Compounds without any hit were thinned out: in the full panel of roughly 83,000, 20% have a hit.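 Percent growth is the endpoint: 0 to 100 indicates growth inhibition (40 means 60% inhibition), 0 means no net growth, and negative values indicate cell death.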 Values without a mark were called inactive. Activity calls are given as the source filed them. How the source made its calls: active means growth percent below 10; inactive means the rest.

Experiments:
Assay in all cases: NCI-60 one-dose screen, 48 h (100 = growth as untreated, 0 = no growth, -100 = all killed)
Conditions in all cases: 10 µM unless noted
HCT-15 colon = test system: HCT-15 colon
HT29 colon = test system: HT29 colon
SNB-75 CNS = test system: SNB-75 CNS
SNB-19 CNS = test system: SNB-19 CNS
U251 CNS = test system: U251 CNS
PC-3 prostate = test system: PC-3 prostate
SK-MEL-5 melanoma = test system: SK-MEL-5 melanoma
UACC-62 melanoma = test system: UACC-62 melanoma
LOX IMVI melanoma = test system: LOX IMVI melanoma
SK-MEL-28 melanoma = test system: SK-MEL-28 melanoma
SK-MEL-2 melanoma = test system: SK-MEL-2 melanoma
EKVX NSCLC = test system: EKVX NSCLC
SN12C renal = test system: SN12C renal
UO-31 renal = test system: UO-31 renal
TK-10 renal = test system: TK-10 renal
ACHN renal = test system: ACHN renal
CAKI-1 renal = test system: CAKI-1 renal
A498 renal = test system: A498 renal
CCRF-CEM leukemia = test system: CCRF-CEM leukemia
MOLT-4 leukemia = test system: MOLT-4 leukemia

| SMILES | growth (HCT-15 colon) | growth (HT29 colon) | growth (SNB-75 CNS) [%] | growth (SNB-19 CNS) [%] | growth (U251 CNS) | growth (PC-3 prostate) [%] | growth (SK-MEL-5 melanoma) | growth (UACC-62 melanoma) [%] | growth (LOX IMVI melanoma) | growth (SK-MEL-28 melanoma) [%] | growth (SK-MEL-2 melanoma) [%] | growth (EKVX NSCLC) [%] | growth (SN12C renal) [%] | growth (UO-31 renal) | growth (TK-10 renal) [%] | growth (ACHN renal) | growth (CAKI-1 renal) | growth (A498 renal) | growth (CCRF-CEM leukemia) | growth (MOLT-4 leukemia) [%] |
| --- | --- | --- | --- | --- | --- | --- | --- | --- | --- | --- | --- | --- | --- | --- | --- | --- | --- | --- | --- | --- |
| CC1(C)[C@@H](O)CC[C@]2(C)[C@H]3CC[C@@H]4[C@H]5[C@H](C(=O)/C=C\c6ccncc6)CC[C@]5(O)CC[C@@]4(C)[C@]3(C)CC[C@@H]12 | 20.3% | 34.7% | 21.2 | 58.7 | 61.1% | 67.5 | 80.6% | 46.9 | 5.63% (active) | 74.8 | 94.9 | 42.8 | 75.1 | 53.1% | 100 | 52.5% | 35.1% | 46.6% | 8.75% (active) | 27.9 |
| CC1(C)NCCC[C@]2(C)[C@H]3C/C(=N\O)C4[C@@H]5C[C@@](C)(CO)CC[C@]5(C)CC[C@@]4(C)[C@]3(C)CC[C@@H]12 (stereo not given in full) | 93.1% | 88.9% | 75.1 | 96.6 | 87.3% | 88.9 | 98.7% | 95.2 | 101% | 103 | 101 | 108 | 94.1 | 90.2% | 107 | 101% | 85.8% | 96.1% | 91.9% | 80.5 |
| N#Cc1cccc(/C(N)=N/C(N)=N/c2nc3ccccc3s2)c1 | 31.9% | 11.3% | 22.2 | 27.3 | 27.7% | 17.7 | 41.5% | 34.5 | 46.2% | 65.4 | 40.4 | 43.3 | 34.9 | 44.2% | 81.3 | 48.3% | 34% | -4.3% (active) | 6.56% (active) | 27.7 |
| CC(=O)C1=C(C)NC(NNC(N)=S)=NC1c1ccccc1 (stereo not given) | 105% | 109% | 41.1 | 98.8 | 106% | 99.9 | 96.7% | 93.3 | 88.2% | 98.1 | 96.9 | 70.9 | 83.8 | 59.5% | 56.8 | 101% | 64.7% | 2.72% (active) | 95.5% | 114 |
| COc1ccc2c(c1)c(-c1cc(N)n3nc(-c4cn(C)c5ccc(OC)cc45)cc3n1)cn2C | 29.8% | 75.6% | 98.2 | 107 | -30.9% (active) | 88.7 | 102% | 100 | 105% | 113 | 133 | 107 | 92.4 | 93.3% | 121 | 103% | 96.7% | 88.8% | -8.54% (active) | 56.1 |
| C=CCOc1cccc(/C=C2\SC(=S)N(C3CC(=O)N(c4ccc(Br)cc4)C3=O)C2=O)c1 (stereo not given) | 97.5% | 115% | 120 | 96.5 | 96.6% | 93.1 | 101% | 86.8 | 93.1% | 96.6 | 117 | 105 | 92.8 | 89.6% | 126 | 94.8% | 104% | 105% | 96.7% | 105 |
| O=C(CSc1nc2ccccc2c(=O)n1-c1ccccc1)Nc1cccc(C(=O)/C=C/c2ccccc2)c1 | 76.4% | 96.4% | 75.6 | 85.5 | 71.2% | 90.4 | 99.5% | 88.7 | 86.1% | 102 | 100 | 96.7 | 98.4 | 76% | 107 | 102% | 86% | 98% | 90.3% | 88.6 |
| COc1ccc2[nH]cc(/C=N/Nc3nc4ccccc4s3)c2c1 | 22.9% | 59.9% | 66.5 | 80 | 55.7% | 33.2 | 83.7% | 73.1 | 30.7% | 83.1 | 80.5 | 50 | 69.6 | 37.4% | 103 | 63.9% | 41.3% | 63.4% | 47.3% | 35.9 |
| O=C1CC(=O)N2CSCN(C(c3ccccc3)c3nc4ncncc4[nH]3)C2=N1 (stereo not given) | 100% | 106% | 99.8 | 93.8 | 97.9% | 98 | 105% | 97 | 108% | 117 | 96.6 | 94.3 | 103 | 79.6% | 106 | 99.8% | 93.2% | 85.8% | 108% | 112 |
| Clc1cccc(/C=N/Nc2nc(N/N=C/c3cccc(Cl)c3Cl)nc(N3CCCCC3)n2)c1Cl | 65.5% | 84.3% | 104 | 95.4 | 52.9% | 70.1 | 94.2% | 89.8 | 68.3% | 97.7 | 114 | 89 | 80.7 | 93.2% | 91.2 | 83.7% | 84.1% | 92.5% | 71.3% | 84.3 |
| N=c1c2cc(-c3ccccc3)oc2ncn1/N=C/c1ccc(Br)cc1 | 57.9% | 102% | 58 | 74.9 | 45.9% | 75.3 | 97.1% | 90.4 | 45.3% | 77.8 | 104 | 79.4 | 60 | 85.4% | 111 | 19.3% | 88.5% | 80.4% | 68.7% | 85 |
| CC(c1ccccc1)N1CSc2nc3ncncc3n2C1 (stereo not given) | 37.3% | 30.4% | 51.5 | 99.5 | 70.6% | 42.4 | 49.3% | 20.6 | 10.1% | 96.9 | 57.2 | 84.8 | 68.8 | 47.6% | 42.6 | 45.2% | 27.2% | 85.8% | 23.1% | 18.2 |
| CNC(=O)c1c(NC(=O)c2ccccc2C(F)(F)F)sc2c1CCC(=O)C2 | 9.11% (active) | 26.5% | 93.1 | 41.1 | 24.8% | 14.8 | -17.1% (active) | 16.6 | 22% | 45.4 | 88.1 | 23.9 | 62.1 | 3.82% (active) | 26.2 | 9.31% (active) | 0.09% (active) | 80.4% | 11.9% | 18.3 |
| COc1cc(OC)c(/C=C/S(=O)(=O)Cc2ccc(OC)c(NC(=O)CCC(=O)NO)c2)c(OC)c1 | 8.57% (active) | 3.2% (active) | 31.6 | 23 | 14.6% | 28.7 | -31.6% (active) | 13.8 | 10.4% | 60 | 46.6 | 36.1 | 22.7 | 34.1% | 64.4 | 28.1% | 25.3% | -20.8% (active) | 11.5% | 17.2 |
| COc1c(N2CC3CCCNC3C2)c(F)cc2c(=O)c(C(=O)N/N=C/c3ccc(N(C)C)cc3)cn(C3CC3)c12 (stereo not given) | 16.4% | -12% (active) | 100 | 78.3 | 49% | 60.4 | 83.9% | 100 | -22.6% (active) | 97.8 | 114 | 86.2 | 65.5 | 59.1% | 122 | 46.8% | 90.3% | 113% | 29.6% | 29.5 |
